Laboratory results reported in PubChem BioAssay (EPA / NIEHS).
Calls of active or inactive are those of the source. How the source made its calls: active means hit-call score of the fitted dose curve at least 0.9, where 1 is the maximum; inactive means score below 0.9.

read-out: Monocyte Chemoattractant Protein-1 (MCP1), CCL2 (gene 6347); test: BSK_LPS_MCP1: BioMAP Diversity Plus: LPS Assay for Monocyte Chemoattractant Protein-1 (MCP1) Biomarker Activity (AID 2283081); details: primary human HUVEC with PBMC; actives raise or lower the signal;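 on AC50: co-culture stimulated with LPS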
Protocol: BSK_LPS is a cell-based, multiplexed-readout assay that uses umbilical vein endothelium and peripheral blood mononuclear cells, a human vascular primary cell co-culture, with measurements taken at 24 hours after chemical dosing in a 96-well plate.BSK_LPS_MCP1 is an assay component measured in the BSK_LPS assay. It measures MCP-1 antibody related to regulation of gene expression using ELISA technology.Data from the assay component BSK_LPS_MCP1 was analyzed into 1 assay endpoint. This assay endpoint, BSK_LPS_MCP1, was analyzed with bidirectional fitting relative to DMSO as the negative control and baseline of activity. Using a type of binding reporter, gain or loss-of-signal activity can be used to understand changes in the signaling as they relate to the gene CCL2. Furthermore, this assay endpoint can be referred to as a primary readout, because this assay has produced multiple assay endpoints where this one serves a signaling function. To generalize the intended target to other relatable targets, this assay endpoint is annotated to the cytokine intended target family, where the subfamily is chemotactic factor.
The levels of cell surface (or secreted, indicated by the prefix "s") biomarker endpoints were measured by ELISA. Overt cytotoxicity to cells in confluent adherent cultures (all systems other than the BT system) was assessed by measuring total protein levels using sulforhodamine B (SRB) staining in parallel cultures at the time of biomarker measurements, indicated as SRB endpoints. For proliferation assays for adherent cell types, individual cell types are cultured at sub-confluence and relative cell numbers quantified by SRB staining at time points optimized for each system (48 h: 3C and CASM3C systems; 72 h: BT and HDF3CGF systems; 96 h: SAg system). SRB was performed by staining cells with 0.1% SRB after fixation with 10% TCA and reading wells at 560 nm.Viability and proliferation of PBMC (T cells) was quantified by Alamar Blue reduction for the SAg and BT systems. For PBMC viability (referred to as PBMC Cytotoxicity within the assay endpoint names), cells were plated (75,000/well in a 96-well plate) and then chemical samples added for 1 h before addition of activators, SEB and TSST-1 (20 ng/mL final concentration each). Cells were incubated for 90 h. Then, Alamar Blue (20 uL/well) (Invitrogen, Cat DAL1100) was added for 6 h, and the plates were read with a fluorescence microplate reader at 546/580 nm (excitation/emission). For PBMC proliferation, cells were plated and activated as above but incubated for only 16 h prior to addition of Alamar Blue. Plates were read after 6 h.

Row | SMILES | outcome | AC50
1 | NC(=O)Cn1c(=O)cc(CCN2CCN(c3nccc4sccc34)CC2)c2ccc(F)cc21 | inactive | 
2 | COc1ccc2c(c1)c(CC(=O)O)c(C)n2C(=O)c1ccc(Cl)cc1 | inactive | 
3 | CC(=O)Oc1ccccc1C(=O)O | inactive | 
4 | CCc1c(C(=O)NN2CCCCC2)nn(-c2ccc(Cl)cc2Cl)c1-c1ccc(Br)cc1 |  | 8.8 µM (active)
5 | Nc1nc(N)c2nc(CNc3ccc(C(=O)N[C@@H](CCC(=O)O)C(=O)O)cc3)cnc2n1 | inactive | 
6 | COCCOC[C@H](CC1(C(=O)NC2CCC(C(=O)O)CC2)CCCC1)C(=O)Oc1ccc2c(c1)CCC2 (stereo not given in full) | inactive | 
7 | CC1=C(/C=C/C(C)=C/C=C/C(C)=C/CO)C(C)(C)CCC1 | inactive | 
8 | Cc1ccc(C)c(C)c1 | inactive | 
9 | CC(=O)OCCOCCOCCOC(C)=O | inactive | 
10 | CCOc1ccc2c(c1)C(C)=CC(C)(C)N2 | inactive | 
11 | O=C(O)CCCCC(=O)O | inactive | 
12 | CCCCCC(=O)O | inactive | 
13 | CCCCOC(=O)CCCCCCCCC(=O)OCCCC | inactive | 
14 | NS(=O)(=O)c1cc2c(cc1Cl)NCNS2(=O)=O | inactive | 
15 | O=c1[nH]cc(F)c(=O)[nH]1 | inactive | 
16 | CNCc1cc(F)ccc1Oc1ccc(Cl)c(Cl)c1 |  | 26.2 µM (active)
17 | O=C(O)Cc1ccccc1Nc1c(Cl)cccc1Cl | inactive | 
18 | CCCCCCOCCO | inactive | 
19 | CNC(=O)[C@H]1O[C@@H](n2cnc3c(NCc4cc(Cl)ccc4OCc4cc(C)no4)ncnc32)[C@H](O)[C@@H]1N | inactive | 
20 | FC(F)(F)C(F)(F)C(F)(F)C(F)(F)C(F)(F)C(F)(F)CCI | inactive | 

Row | SMILES | outcome | AC50
21 | CCCCN(CCCC)CCCC | inactive | 
22 | CCCCCCCCCCCCCO | inactive | 
23 | CN1CCCC1=O | inactive | 
24 | O=C(N[C@@H](Cc1ccccc1)[C@@H](O)C(=O)N1C[C@@H](O)[C@@H](O)C1)c1cc2cc(Cl)ccc2[nH]1 | inactive | 
25 | Nc1ccc(S(=O)(=O)c2ccc(N)cc2)cc1 | inactive | 
26 | C=CCc1ccc(O)c(OC)c1 | inactive | 
27 | OC[C@@H](O)[C@@H](O)[C@H](O)[C@H](O)CO | inactive | 
28 | COc1cc(S(=O)(=O)O)c(C)cc1N=Nc1c(O)ccc2cc(S(=O)(=O)O)ccc12 | inactive | 
29 | Oc1ccc2ccccc2c1N=Nc1ccccc1 | inactive | 
30 | Cc1ccc2ncccc2c1 | inactive | 
31 | CCOC(=O)C(C)(C)Oc1ccc(Cl)cc1 | inactive | 
32 | COc1ccc(C)cc1N | inactive | 
33 | NCCO | inactive | 
34 | CCCCCCCCCCCCCCCC | inactive | 
35 | C=CCOC(=O)c1ccccc1C(=O)OCC=C | inactive | 
36 | CCCCCCC(=O)OCC | inactive | 
37 | CCCCCCCCCCCC(=O)OC | inactive | 
38 | CN[C@H]1CC[C@@H](c2ccc(Cl)c(Cl)c2)c2ccc(S(N)(=O)=O)cc21 |  | 18.7 µM (active)
39 | Nc1ccc2c(c1)C(=O)c1ccccc1C2=O | inactive | 
40 | C[Si]1(C)O[Si](C)(C)O[Si](C)(C)O[Si](C)(C)O1 | inactive | 
